Shown are actives, neighbours in structure and some others; about 2.3% of the full set was active somewhere.
GLP1R ag = qHTS of GLP-1 Receptor Agonists; Potency, µM (doses to about 45.6 µM), for the others: top-dose activation, hits mostly activators; hit rate 0.007% among 380,000; HEK293 GLP-1R CRE-luciferase, luminescence, 4-6 h; cells express a hypersensitive GLP-1R form; AID 624172, 2012; also: % of control where 0% means no effect
Glioma ERSR ind = qHTS for Inducers of the Endoplasmic Reticulum Stress Response (ERSR) in Human Glioma: qHTS. U87-MG GRP78 promoter luciferase reporter, 16 h. Potency, µM, inactives show at the top dose activation, most hits filed as activators. hit rate 0.02% among 420,000; also: series mostly up to about 76 µM; % of control where 0% means no effect; nearly all actives have a fitted effect of over 35% in size
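ERSR induction read as luciferase luminescence (Bright-Glo, 10 min at room temperature) in stably transfected human U87-MG glioma cells exposed to compounds for 16 h, using GRP78 as sensor.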
ALOX12 inh = Primary qHTS assay for inhibitors of human arachidonate 12S-lipoxygenase (ALOX12): Round 2 | purified 12hLO, xylenol orange hydroperoxide absorbance | Potency, µM (series often up to 108 µM), without a hit: at the highest dose activity change, negative = inhibition, hits mostly inhibitors | Polyunsaturated fatty acid lipoxygenase ALOX12 (Homo sapiens), P18054 | hit rate 1.1% among 580,000 | AID 1671190, 2021; also: % is scaled to controls: 0 for no effect and ±100 for the full control effect
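Purified human 12hLO (150 nM final) in 25 mM Hepes, 0.01% Triton X-100, pH 7.0 was preincubated 15 min at room temperature with compound. Then 40 uM arachidonic acid was added, 30 min. Hydroperoxide was read by Fe-XO absorbance ratio 573/405 nm.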
GLP-1R inv ag = qHTS of GLP-1 Receptor Inverse Agonists (Inhibition Mode) | HEK293 GLP-1R CRE-luciferase, luminescence, 24 h; GLP-1R form is constitutively active | Potency, µM (doses to about 38.3 µM), for inactives: top-dose activity change, negative = inhibition, usual class: inhibitors | hit rate 1.6% among 410,000 | AID 624417, 2012; also: % is scaled to controls: 0 for no effect and ±100 for the full control effect; nearly all actives have a fitted effect of over 55% in size
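Constitutively active GLP-1R drives a cAMP-responsive luciferase in stably transfected HEK293 cells; test compounds are added after overnight (12 h) attachment and left 24 hr, and signal loss in luminescence marks inhibition.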
PTHR1 ag = qHTS for PTHR1 Agonists: Primary Screen; AID 743266, 2014; hit rate 0.075% among 410,000; Potency, µM (series often up to 115 µM), for inactives: at the top dose activation, actives largely listed as activators; HEK293 GP2 PTHR1 cells, GloSensor cAMP luminescence, 1 h; also: nearly all actives have a fitted effect of over 55% in size
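HEK-293-derived GP2 cells expressing PTHR1 and a GloSensor cAMP reporter, 3,000/well, plated overnight, given luciferin plus IBMX (each 0.5 mM as added) for 1 h at 37 °C, then compound for 1 h at 37 °C. Luminescence was read after 15 min at room temperature.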
GLS inh = qHTS for Inhibitors of Glutaminase (GLS); Glutaminase kidney isoform, mitochondrial (Homo sapiens), O94925; GLS enzymatic activity, qHTS titration; Potency, µM (doses to about 45.5 µM), for inactives: at the highest dose activity change, negative = inhibition, most hits filed as inhibitors; hit rate 0.21% among 410,000; AID 624170, 2012; also: % is scaled to controls: 0 for no effect and ±100 for the full control effect
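hKGA in 45 mM KH2PO4 pH 8.2, 0.02% Tween-20 with pin-transferred compounds; 1 mM L-glutamine (stock) plus glutamate oxidase/HRP/Amplex Red coupling added. Fluorescence read initially and after 30 min at RT.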
An asterisk follows results filed as active; i = inactive; ? = inconclusive; . = not tested or not shown; [ ] = another dose, or the depositor's remark. Calls follow the shape of the dose curve; as a rule, active = well fitted curve in the direction sought with a large enough effect; inconclusive = small, poorly fitted or top-dose-only effect, or another doubt; inactive = no such curve, though single readings can be large; an effect the other way counts as inactive or inconclusive. Potency is read from the fitted curve at half-maximal effect.

SMILES | GLP1R ag | Glioma ERSR ind | ALOX12 inh | GLP-1R inv ag | PTHR1 ag | GLS inh
CCOC(=O)Cc1ccc(NC(=O)N2CCc3c(sc4c3CCCC4)C2c2ccc(F)cc2)cc1 (configuration not stated) | . | -3.5% | -10.0% | 3.98µM* | i | 5.1%
CN(C)CCNC1CCN(C)CC1 | . | . | 3.5% | . | . | .
CNc1nc(-c2cccc(NS(C)(=O)=O)c2)nc2ccccc12 | . | -0.5% | ? | . | . | .
CC(C)[C@H](NC(=O)OC(C)(C)C)c1cc(C(=O)NCCc2c[nH]c3ccccc23)c(N)s1 | . | . | -47.3% | -23.4% | -7.1% | .
CC1(C)CC(=O)c2cc(-c3nc(-c4ccc(F)cc4)cs3)c(=O)[nH]c2C1 | . | -0.4% | 50.1µM* | 6.5% | i | ?
O=c1c2cc(F)ccc2sn1-c1ccccc1 | 7.1% | -10.3% | ? | 7.3% | -21.8% | 7.08µM*
Cc1ccc(NC(=O)CN2C(=O)N/C(=C/c3ccc(C)o3)C2=O)cc1 | 3.6% | 1.6% | 35.5µM* | 0.2% | i | 11.3%
Cc1ccc(NC(=O)CSCc2ccco2)cc1 | 17.6% | 0.1% | 0.3% | 1.7% | -8.6% | -1.8%
COc1cccc(-c2nc(S(=O)(=O)c3ccc4c(c3)OCCO4)c(N3CCOCC3)o2)c1 | . | . | -11.1% | . | . | .
O=C(ONC(=O)C1C2C=CC(C2)C1C(=O)NOC(=O)c1ccccc1)c1ccccc1 (configuration not stated) | -1.7% | 0.2% | 0.5% | 95.8% | i | 12.6µM*
Cc1cc(C)nc(Nc2nc(-c3ccccc3)c3ccc(Cl)cc3n2)n1 | . | . | 28.2% | . | . | .
COc1c(Cl)cc(C(=O)Nc2ccccc2-c2ccccc2)cc1Cl | -12.3% | 0.5% | 6.2% | 10µM* | -19.8% | 13.2%
Cc1ccc(C)c(-n2cc(CNCCCn3cccn3)c(-c3ccccc3)n2)c1 | -0.3% | -7.2% | 0.0% | 11.2µM* | i | -6.0%
COc1ccc(NC(=O)N(Cc2nnc3n2CCCCC3)c2ccc(C)cc2C)cc1 | . | . | 9.1% | . | . | .
O=C(Nc1ccccc1)N1CCCN(c2ccc(C(F)(F)F)cc2[N+](=O)[O-])CC1 | 3.4% | -1.5% | 0.0% | 7.94µM* | -5.7% | 5.0%
CCNc1nc(NC(C)C)nc(SCCOc2ccc(C)cc2)n1 | 33.4% | -6.1% | ? | 7.94µM* | i | -1.1%
COc1cc2c(cc1OC)C(c1ccc(-c3ccccc3Cl)o1)=NCC2 | -31.1% | 3.7% | 39.8µM* | ? | i | 16.8%
c1ccc(-c2cc(-c3ccccc3)[o+]c(-c3ccccc3)c2)cc1 | . | . | 15.8µM* | . | . | .
COc1ccc(S(=O)(=O)Cc2ccc(C(=O)O)o2)cc1 | -0.5% | -2.4% | -3.3% | 1.2% | ? | -0.7%
CN(/N=C/c1ccc([N+](=O)[O-])o1)c1ccccc1 | 5.6% | -3.2% | ? | -3.8% | i | -7.6%
CCn1nc(C)c2ccn(CC(=O)NCc3ccccc3C(F)(F)F)c(=O)c21 | . | . | 0.5% | . | . | .
O=C(CN1CCN(c2ccc(O)cc2)CC1)NC(c1ccccc1)c1ccccc1 | -7.4% | -1.4% | 22.4µM* | ? | ? | 41.5%
COc1cccc(C(=O)NC(=S)Nc2ccccc2N2CCCCC2)c1 | 15.9% | 4.5% | 39.8µM* | 5.62µM* | i | 23.0%

Screening results (PubChem)
